# Data as given in PubChem BioAssay.
# Some of the results follow. Activity calls are given as the source filed them.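 The calls were made as follows, unless noted: active = mean inhibition of the reporter signal across four replicates at the single tested dose of 50% or more; inactive = the rest.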
# Columns and labels:
# [1] = NFkB reporter suppression in cystic fibrosis bronchial cells – cell-based, uHTS hits, panel, cytotoxicity readout, dose response (AID 624344); conditions: CF bronchial epithelial cells, PAF-induced NFkB reporter inhibition, with PAF, run 1; at 79 µM (top of the series) unless noted
# [2] = as above; conditions: CF bronchial epithelial cells, PAF-induced NFkB reporter inhibition, with PAF, run 2; at 79 µM (top of the series) unless noted
# [3] = test system: Cytotoxicity; assay: as above; conditions: CF bronchial epithelial cells; run 1, at 19.8 µM (top of the series)
# [4] = target: Tumor necrosis factor receptor superfamily member 10B (Homo sapiens) (UniProt O14763); assay: viability loss of caspase-8 NB7 cells with TRAIL – with/without TRAIL, luminescence panel, confirmation (AID 651596; in the data active = activity above about 50%); conditions: NB7 neuroblastoma + caspase-8, TRAIL sensitization, NB7 Caspase-8, with TRAIL, mean of runs, at 10 µM, stronger effect = higher value
# Sequence of Tumor necrosis factor receptor superfamily member 10B (Homo sapiens) (O14763 whole entry, looked up): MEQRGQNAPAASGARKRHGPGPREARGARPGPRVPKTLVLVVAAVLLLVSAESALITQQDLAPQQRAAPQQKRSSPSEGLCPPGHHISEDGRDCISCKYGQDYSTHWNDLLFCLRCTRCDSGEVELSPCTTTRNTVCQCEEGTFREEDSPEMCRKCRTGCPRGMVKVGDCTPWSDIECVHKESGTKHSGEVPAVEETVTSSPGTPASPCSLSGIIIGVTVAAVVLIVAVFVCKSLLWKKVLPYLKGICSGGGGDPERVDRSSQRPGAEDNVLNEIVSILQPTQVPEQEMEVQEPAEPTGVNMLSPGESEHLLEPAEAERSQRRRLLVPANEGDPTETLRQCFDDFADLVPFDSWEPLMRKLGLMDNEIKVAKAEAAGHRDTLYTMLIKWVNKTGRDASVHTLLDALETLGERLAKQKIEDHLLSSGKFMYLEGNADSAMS
# [5] = as above; conditions: NB7 neuroblastoma + caspase-8, without TRAIL, NB7 Caspase-8, without TRAIL, mean of runs, at 10 µM
# [6] = HIF-2a driven luciferase blockers, single dose – luminescence, 786-0 RCC cells, confirmation (AID 651580;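 active = mean inhibition across four replicates of at least 40 percent at the single tested concentration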); conditions: HIF-2a luciferase reporter luminescence, overnight, at 18.8 µM, stronger effect = higher value
# [7] = HIF-1a luciferase reporter signal reduction – MiaPaCa-2 cells, single concentration, counter-screen for HIF-2a inhibitor project, confirmation (AID 651589); conditions: MiaPaCa-2 HIF-1a luciferase reporter, desferoxamine, overnight; at 18.8 µM; stronger effect = higher value
compound,measurement,setting,value
NC(=O)c1cc2ccc(O)cc2oc1=Nc1ccccc1,inhibition,[1],92.3%
same,inhibition,[2],95.2%
CC1CCCCN1c1ncnc(N)c1[N+](=O)[O-] (stereo not given),inhibition,[1],113%
same,inhibition,[2],103%
COc1ccc(NC(=O)Nc2nnc(-c3ccncc3)s2)cc1,inhibition,[1],67.9%
same,inhibition,[2],68.6%
CC(C)C[C@H]1CNC(=S)N1C[C@H]1CCCN1C[C@H](Cc1ccccc1)N1C[C@H](Cc2ccc(O)cc2)N(CC2CCCCCC2)C1=S,inhibition,[1],103%
same,inhibition,[2],112%
Cc1ccc(S(=O)(=O)Nc2nc3ccccc3nc2Nc2cccc(S(=O)(=O)N3CCCC3)c2)cc1,inhibition,[1],94.9%
same,inhibition,[2],103%
Cc1cc(C)c(O)c(CN(C)Cc2cc(Cl)cc(Cl)c2O)c1,inhibition,[1],109%
same,inhibition,[2],101%
same,inhibition,[3],12%
CC(=O)OCCCNc1cc(Sc2ccc(Cl)cc2)c2nonc2c1[N+](=O)[O-],inhibition,[1],100%
same,inhibition,[2],113%
CC(C)C[C@@H](CN1CCCC1CN1C(=S)NC[C@@H]1Cc1ccc(O)cc1)N1C[C@H](Cc2ccc(O)cc2)N(CC2CCCCCC2)C1=S (stereo not given in full),inhibition,[1],116%
same,inhibition,[2],101%
same,activity,[4],18.3%
same,activity,[5],52%
Cc1csc(CNc2ncnc3ccc(-c4ccoc4)cc23)c1,inhibition,[1],111%
same,inhibition,[2],99.4%
CCS(=O)(=O)c1ncc(Cl)c(C(=O)Nc2ccccc2OC)n1,inhibition,[1],95.8%
same,inhibition,[2],86%
same,activity,[4],98.4%
same,activity,[5],99%
Cc1c(O)ccc2c(-c3ccccc3)cc(=O)oc12,inhibition,[1],105%
same,inhibition,[2],114%
CCC(Oc1ccccc1)C(=O)Nc1ncc([N+](=O)[O-])s1 (stereo not given),inhibition,[1],112%
same,inhibition,[2],98.9%
COc1cc(O)cc2cc3c(c(O)c12)C(=O)CC(C)(O)O3 (stereo not given),inhibition,[1],99.9%
same,inhibition,[2],108%
COc1cc(/C=C2\SC(=O)N(CCNC(=O)c3sc4cc(F)ccc4c3Cl)C2=O)cc(OC)c1OC,inhibition,[1],27.5%
same,inhibition,[2],30.8%
CCC1(O)C(=O)OCc2c1cc1n(c2=O)Cc2cc3cc(O)ccc3nc2-1 (stereo not given),inhibition,[1],106%
same,inhibition,[2],88.8%
COc1ccc(-c2[nH]ncc2-c2ccc3c(c2)OCCO3)c(O)c1,inhibition,[1],107%
same,inhibition,[2],114%
CCCCCCCCCc1nc2sc3c(c2c(=O)n1NC(=O)c1ccc([N+](=O)[O-])cc1)CC(C)(C)OC3,inhibition,[1],80.5%
same,inhibition,[2],115%
c1cncc(CNc2ncnc3ccc(-c4ccoc4)cc23)c1,inhibition,[1],113%
same,inhibition,[2],98.2%
O=C(/C=C/c1cccc([N+](=O)[O-])c1)NC(=S)Nc1ccc(CN2CCOCC2)cc1,inhibition,[1],100%
same,inhibition,[2],112%
Cc1nn(-c2ccccc2)c(Cl)c1C(=O)N1CCN(c2ncnc3c2cnn3-c2ccccc2)CC1,inhibition,[1],114%
same,inhibition,[2],98.4%
same,activity,[4],82%
same,activity,[5],59.6%
CCCc1nnc(NC(=O)c2nc(S(=O)(=O)Cc3ccc(C)cc3)ncc2Cl)s1,inhibition,[1],89%
same,inhibition,[2],86.5%
COc1cc2oc(=O)cc(-c3ccc(-c4ccc(N(C)C)cc4)cc3)c2c(OC)c1OC,inhibition,[1],54.9%
same,inhibition,[2],69.4%
COc1ccc(-c2cc(=O)oc3c(C)c(O)ccc23)cc1,inhibition,[1],94.8%
same,inhibition,[2],101%
O=[N+]([O-])c1cccc(/C=N/Nc2cc(N3CCOCC3)ncn2)c1,inhibition,[1],116%
same,inhibition,[2],102%
CCOC(=O)c1ccc(-n2[nH]c(-c3ccccc3)cc2=O)cc1,inhibition,[1],113%
same,inhibition,[2],93.3%
O=S1(=O)CC=C(CSC(=S)NC2CCS(=O)(=O)C2)C1 (stereo not given),inhibition,[1],100%
same,inhibition,[2],110%
CCOC(=O)c1[nH]c2c(c1C)C(=O)CC(c1ccco1)C2 (stereo not given),inhibition,[1],40.8%
same,inhibition,[2],98.7%
COc1ccc(-n2cc(-c3ccccc3)c3c(N4CC(C)OC(C)C4)ncnc32)cc1 (stereo not given),inhibition,[1],102%
same,inhibition,[2],102%
O=C(Nc1cccc(Cl)c1)Nc1csc([N+](=O)[O-])c1,inhibition,[1],114%
same,inhibition,[2],97.5%
Cc1cccc(C)c1NS(=O)(=O)c1ccc(-c2cnc(C3CC3)o2)cc1,inhibition,[1],112%
same,inhibition,[2],105%
CCOc1ccccc1NC(=O)c1nc(S(=O)(=O)Cc2ccccc2)ncc1Cl,inhibition,[1],78%
same,inhibition,[2],83.5%
same,activity,[4],79.4%
same,activity,[5],99.5%
COc1ccc2cc3c(N)nn(C(=O)Cc4ccccc4OC)c3nc2c1,inhibition,[1],106%
same,inhibition,[2],100%
O=C(Nc1cccc(-c2cnc3ccccc3n2)c1)c1cccc(NC(=O)c2ccco2)c1,inhibition,[1],98.6%
same,inhibition,[2],96.6%
CC1(Cc2cccc(F)c2)C(=O)Nc2ccc(-c3cccnc3)cc21 (stereo not given),inhibition,[1],112%
same,inhibition,[2],98.2%
Nc1nccc(-c2ccc(-n3cnc4ccccc43)cc2)n1,inhibition,[1],101%
same,inhibition,[2],108%
CCOc1ccc(CCN2C(=S)N([C@@H](CC(C)C)CN3CCCC3CN3C(=S)NC[C@@H]3CC(C)C)C[C@@H]2Cc2ccc(O)cc2)cc1 (stereo not given in full),inhibition,[1],76.2%
same,inhibition,[2],93.9%
Fc1ccc(Nc2ccnc(Nc3ccc(F)cc3)n2)cc1,inhibition,[1],113%
same,inhibition,[2],101%
O=C(Nc1ccc2ccccc2c1)c1ccccc1O,inhibition,[1],102%
same,inhibition,[2],90.4%
same,activity,[4],64.2%
same,activity,[5],52.8%
COc1ccc(OC)c(-c2nnc3n2N=C(c2ccc(OC)c(OCC4CC4)c2)CS3)c1,inhibition,[1],113%
same,inhibition,[2],85.1%
C=C1C(=O)O[C@@]23[C@H]1CC[C@@H](C)[C@@H]2CC[C@@]1(C)O[C@@H]31,inhibition,[1],113%
same,inhibition,[2],105%
O=C(Nc1ccc(OCC(=O)N2CCOCC2)cc1)c1cncc(Br)c1,inhibition,[1],90.4%
same,inhibition,[2],98.9%
COc1cc(C2c3cc4c(cc3C3OC(=O)C2C3CO)OCO4)cc(OC)c1OC (stereo not given),inhibition,[1],91.1%
same,inhibition,[2],94.7%
N#CC(C#N)=C1SC(=Nc2ccccc2)C(=Nc2ccccc2)N1c1ccccc1,inhibition,[1],98.5%
same,inhibition,[2],99.1%
same,activity,[4],92.6%
same,activity,[5],83.6%
CCOC(=O)N1CCC(NC(=O)c2ccc3c(c2)N=C(C)c2c(C)ccc(C)c2S3)CC1,inhibition,[1],92.2%
same,inhibition,[2],115%
COC(=O)c1c(NC(=O)CCCC(=O)O)sc2c1CCCCC2,inhibition,[6],41.2% (active)
same,inhibition,[7],27.3% (inactive)
COc1cc(NC(=O)Cn2ncc(Cl)c(Cl)c2=O)c(C)cc1[N+](=O)[O-],inhibition,[1],97.1%
same,inhibition,[2],91.1%
same,activity,[4],99.2%
same,activity,[5],99.3%
COc1cccc2c(C)c(C(=O)O)[nH]c12,inhibition,[6],35.5% (inactive)
same,inhibition,[7],37.3% (inactive)
Cc1ccccc1C(CC(=O)c1cccs1)C(C#N)C#N (stereo not given),inhibition,[6],28.4% (inactive)
same,inhibition,[7],100% (active)
COC(=O)CCNc1ccc2c(c1)OCCO2,inhibition,[6],50.7% (active)
same,inhibition,[7],56.6% (active)
Cc1cccc(C(=O)Nc2ccc(CC(=O)O)cc2)c1,inhibition,[6],53% (active)
same,inhibition,[7],44.8% (inactive)
COc1ccc(-c2cc(-c3nc4ccccn4c3NCc3ccccc3)ccc2OC)cc1,inhibition,[1],105%
same,inhibition,[2],96.6%
same,activity,[4],93.2%
same,activity,[5],88.6%
Cc1c(CCC(=O)O)c(=O)oc2cc3occ(-c4ccccc4)c3cc12,inhibition,[6],68.1% (active)
same,inhibition,[7],50.7% (active)
CC(C)C[C@@H](N)c1nnc(SCC(=O)c2ccc(Cl)cc2)o1,inhibition,[6],80% (active)
same,inhibition,[7],-10.2% (inactive)
N#C/C(=C/c1cccc([N+](=O)[O-])c1)c1nnc2n1CCCCC2,inhibition,[6],23.5% (inactive)
same,inhibition,[7],11.7% (inactive)
Cc1nnnn1/C(=C\c1ccccc1)C(=O)OCC(=O)N1CC2(C)CC1CC(C)(C)C2 (stereo not given),inhibition,[6],62% (active)
same,inhibition,[7],67.3% (active)
CS(=O)(=O)N(Cc1ccc(Cl)cc1)c1ccc(C(=O)NCCSCc2ccco2)cc1,inhibition,[6],-0.82% (inactive)
same,inhibition,[7],45.5% (inactive)
COCC(C)n1c(C)cc(C(=O)COc2ccc(C)nc2[N+](=O)[O-])c1C (stereo not given),inhibition,[6],55% (active)
same,inhibition,[7],41.4% (inactive)
CCN(CC)CCCC(C)n1c2nc(=O)[nH]c(=O)c-2nc2cc(Cl)ccc21 (stereo not given),inhibition,[6],97.9% (active)
same,inhibition,[7],50% (inactive)
Cc1cccc(N(Cc2cc(=O)[nH]c3ccccc23)C(=O)CCl)c1,inhibition,[1],95.1%
same,inhibition,[2],90.7%
same,activity,[4],98.3%
same,activity,[5],98.5%
CCN1CCN(CCNC(=O)c2ccc3c(c2)NC(=O)/C(=C\c2cccc(Cl)c2)S3)CC1,inhibition,[6],-18.3% (inactive)
same,inhibition,[7],108% (active)
O=C(NCCC1=CCCCC1)c1coc(=O)c(Br)c1,inhibition,[1],79.7%
same,inhibition,[2],74.3%
same,activity,[4],76.4%
same,activity,[5],22.7%
Cc1ccc(C(=O)Nc2cccc(C(F)(F)F)c2)cc1NC(=O)c1nccnc1N,inhibition,[1],75.2%
same,inhibition,[2],76%
same,activity,[4],50.6%
same,activity,[5],39%
COc1ccc(OC)c(N(CCN2C(=O)c3ccccc3C2=O)C(=O)CCl)c1,inhibition,[1],106%
same,inhibition,[2],101%
same,activity,[4],98.7%
same,activity,[5],97.6%
Cc1coc2c(O)cc3c(c12)OC1(N2CCCCC2)C(=O)NCCCC31 (stereo not given),inhibition,[6],1.41% (inactive)
same,inhibition,[7],107% (active)
COc1ccc(N(Cc2cc(=O)[nH]c3ccccc23)C(=O)CCl)cc1,inhibition,[1],92.3%
same,inhibition,[2],88.4%
same,activity,[4],99.3%
same,activity,[5],99.5%
NC(N)=Nc1nc(-c2ccccc2)c2cc(Cl)ccc2n1,inhibition,[6],17.8% (inactive)
same,inhibition,[7],107% (active)
Cc1ccc(-c2noc(CNC(=O)c3ccoc3C)n2)cc1,inhibition,[6],0.91% (inactive)
same,inhibition,[7],-16.7% (inactive)
CCCSC(=S)NC1CCS(=O)(=O)C1 (stereo not given),inhibition,[6],14.6% (inactive)
same,inhibition,[7],68.5% (active)
Clc1ccc(Cn2ncc3c(N4CCN(c5ccccc5)CC4)ncnc32)cc1,inhibition,[1],109%
same,inhibition,[2],94.9%
same,activity,[4],69.5%
same,activity,[5],66.8%
CCCc1[nH]nc2c1C(C1CC=CCC1)C(C#N)=C(N)O2 (stereo not given),inhibition,[6],8.58% (inactive)
same,inhibition,[7],39.6% (inactive)
CCOC(=O)C1=C(CC)Nc2ccccc2N=C1NC(=O)Nc1ccc(Cl)c(Cl)c1,inhibition,[1],113%
same,inhibition,[2],103%
same,activity,[4],63.9%
same,activity,[5],64.3%
COc1ccc2[nH]cc(C(=O)CCl)c2c1,inhibition,[1],96.8%
same,inhibition,[2],99.6%
same,activity,[4],99.1%
same,activity,[5],99.2%
O=C(COC(=O)c1ccccc1C(=O)c1ccc(Cl)c([N+](=O)[O-])c1)NC1CCCCCC1,inhibition,[1],110%
same,inhibition,[2],99.7%
same,activity,[4],98.1%
same,activity,[5],97.2%
Cn1ncc2c(O/N=C(\N)c3ccc(C(C)(C)C)cc3)ncnc21,inhibition,[1],101%
same,inhibition,[2],112%
same,activity,[4],98.5%
same,activity,[5],98.8%
CC[C@@H]1Cc2cc(O)ccc2C2=C1c1ccc(O)cc1C[C@H]2CC,inhibition,[6],54.5% (active)
same,inhibition,[7],104% (active)
Cc1cc(Cl)c(S(=O)(=O)Nc2ccc3c(c2)OCCO3)cc1OCC(N)=O,inhibition,[6],46.5% (active)
same,inhibition,[7],52.6% (active)
CCC(C)(C)c1ccc(Oc2ccc(NC(=O)COC(=O)C3=COCCO3)cc2)cc1,inhibition,[6],97.8% (active)
same,inhibition,[7],92.9% (active)
CC(C)(C)c1cc(C(=O)N/N=C/c2ccc([N+](=O)[O-])s2)n[nH]1,inhibition,[6],74.6% (active)
same,inhibition,[7],98.4% (active)
COc1ccc(C(=O)/C=C/c2ccc(-c3ccccc3)cc2)cc1CSCC(=O)O,inhibition,[6],-10.7% (inactive)
same,inhibition,[7],62.4% (active)
